Measurements from the supplement of paper PMC10037445.
The full ranking holds about 2,900 compounds; the median of “NF-kB SEAP reporter activity, fold change vs agonist alone” is about 0.99, and the highest 2% start at about 2.6. The sample holds the highest values, similar compounds and a random draw of the others, so the mix is not that of the screen.

Assays:
RAW-Dual [1] = assay: NF-kB SEAP reporter activity, fold change vs agonist alone; cytotoxicity flag (confluency mask): cytotoxic (confluency <70% of control); higher = enhanced NF-kB activity
In short: (§1)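 Cytotoxic wells were those whose IncuCyte confluency was below 70% of agonist controls in both mask sets. The cells were RAW-Dual macrophages at 50,000 cells/well in DMEM on 384-well plates, dosed with 50 nL of library stock by pin tool, stimulated with a PRR agonist 1 h later, and kept at 37 °C, 5% CO2 for 20 hours. IRF and NF-κB reporter activity, as fold change over agonist-alone wells, came from supernatant read by QuantiLuc luminescence and QuantiBlue absorbance, respectively.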

RAW-Dual [2] = assay: NF-kB SEAP reporter activity, fold change vs agonist alone; higher = enhanced NF-kB activity
In short: as §1

RAW-Dual [3] = assay: NF-kB SEAP reporter activity, fold change vs agonist alone; cytotoxicity flag (confluency mask): not cytotoxic; higher = enhanced NF-kB activity
In short: as §1

[4] = agonist: ODN 1826 (TLR9) 0.5 ug/mL
[5] = agonist: Pam2CSK4 (TLR2/6) 0.1 ug/mL
[6] = agonist: Pam3CSK4 (TLR2/1) 0.1 ug/mL
[7] = library stock concentration (final ~1000-fold dilution): 10 mM, cytotoxicity flag (confluency mask): not cytotoxic, agonist: Imiquimod (TLR7) […]
[8] = library stock concentration (final ~1000-fold dilution): 10 mM, cytotoxicity flag (confluency mask): not cytotoxic, agonist: MPLA (TLR4) […]

## O=S(=O)(NCCN1CCNCC1)c1ccc(NC2CCCCC2)c(NCc2ccccc2)c1 (library stock concentration (final ~1000-fold dilution): 10 mM)
RAW-Dual [1]; agonist: LPS (TLR4) 0.1 ug/mL
  NF-kB SEAP reporter activity: 1.57
RAW-Dual [1]; [4]
  NF-kB SEAP reporter activity: 1.13
RAW-Dual [1]; [5]
  NF-kB SEAP reporter activity: 1.04
RAW-Dual [1]; [6]
  NF-kB SEAP reporter activity: 1.73

## O=S(=O)(NCCN1CCNCC1)c1ccc(NC2CCCCC2)c(NCc2ccccc2)c1
RAW-Dual [2]; library stock concentration (final ~1000-fold dilution): 10 mM, cytotoxicity flag (confluency mask): cytotoxic (confluency <70% of control), agonist: Imiquimod (TLR7) […]
  NF-kB SEAP reporter activity: 1.27
RAW-Dual [2]; library stock concentration (final ~1000-fold dilution): 10 mM, cytotoxicity flag (confluency mask): cytotoxic (confluency <70% of control), agonist: MPLA (TLR4) […]
  NF-kB SEAP reporter activity: 2.03

## CN(C)CCCSC(=N)N.Cl.Cl (library stock concentration (final ~1000-fold dilution): 10 mM)
RAW-Dual [3]; agonist: LPS (TLR4) 0.1 ug/mL
  NF-kB SEAP reporter activity: 1.14
RAW-Dual [3]; [4]
  NF-kB SEAP reporter activity: 0.97
RAW-Dual [3]; [5]
  NF-kB SEAP reporter activity: 1.01
RAW-Dual [3]; [6]
  NF-kB SEAP reporter activity: 0.975

## CN(C)CCCSC(=N)N.Cl.Cl
RAW-Dual [2]; [7]
  NF-kB SEAP reporter activity: 0.831
RAW-Dual [2]; [8]
  NF-kB SEAP reporter activity: 0.973

## CC(C)CC(NC(=O)C1OC1C(=O)O)C(=O)NCCCCNC(=N)N (stereo not given) (library stock concentration (final ~1000-fold dilution): 10 mM)
RAW-Dual [3]; agonist: LPS (TLR4) 0.1 ug/mL
  NF-kB SEAP reporter activity: 0.999
RAW-Dual [3]; [4]
  NF-kB SEAP reporter activity: 1.01
RAW-Dual [3]; [5]
  NF-kB SEAP reporter activity: 1.12
RAW-Dual [3]; [6]
  NF-kB SEAP reporter activity: 1.12

## CC(C)CC(NC(=O)C1OC1C(=O)O)C(=O)NCCCCNC(=N)N (stereo not given)
RAW-Dual [2]; [7]
  NF-kB SEAP reporter activity: 0.971
RAW-Dual [2]; [8]
  NF-kB SEAP reporter activity: 1.11

## CC(=O)C(=O)Oc1ccccc1C(=O)O
RAW-Dual [2]; [7]
  NF-kB SEAP reporter activity: 1.46
RAW-Dual [2]; [8]
  NF-kB SEAP reporter activity: 1.68

## CC(=O)C(=O)Oc1ccccc1C(=O)O (library stock concentration (final ~1000-fold dilution): 10 mM)
RAW-Dual [3]; agonist: LPS (TLR4) 0.1 ug/mL
  NF-kB SEAP reporter activity: 1.07
RAW-Dual [3]; [4]
  NF-kB SEAP reporter activity: 1.04
RAW-Dual [3]; [5]
  NF-kB SEAP reporter activity: 0.887
RAW-Dual [3]; [6]
  NF-kB SEAP reporter activity: 1.12

## O=C(N/N=C/c1c(O)ccc2ccccc12)c1ccncc1
RAW-Dual [2]; [7]
  NF-kB SEAP reporter activity: 2.57
RAW-Dual [2]; [8]
  NF-kB SEAP reporter activity: 1.75

## NNC(=O)c1ccncc1 (library stock concentration (final ~1000-fold dilution): 10 mM)
RAW-Dual [3]; agonist: LPS (TLR4) 0.1 ug/mL
  NF-kB SEAP reporter activity: 1.22
RAW-Dual [3]; [4]
  NF-kB SEAP reporter activity: 1.05
RAW-Dual [3]; [5]
  NF-kB SEAP reporter activity: 1.09
RAW-Dual [3]; [6]
  NF-kB SEAP reporter activity: 1.05

## O=C(N/N=C/c1c(O)ccc2ccccc12)c1ccncc1 (library stock concentration (final ~1000-fold dilution): 10 mM)
RAW-Dual [3]; agonist: LPS (TLR4) 0.1 ug/mL
  NF-kB SEAP reporter activity: 2.18
RAW-Dual [3]; [4]
  NF-kB SEAP reporter activity: 2
RAW-Dual [3]; [5]
  NF-kB SEAP reporter activity: 1.15
RAW-Dual [3]; [6]
  NF-kB SEAP reporter activity: 1.92

## NNC(=O)c1ccncc1
RAW-Dual [2]; [7]
  NF-kB SEAP reporter activity: 0.948
RAW-Dual [2]; [8]
  NF-kB SEAP reporter activity: 1.05

## O=S(=O)(N=Cc1c(O)ccc2ccccc12)c1cccs1 (library stock concentration (final ~1000-fold dilution): 10 mM)
RAW-Dual [3]; agonist: LPS (TLR4) 0.1 ug/mL
  NF-kB SEAP reporter activity: 1.28
RAW-Dual [3]; [4]
  NF-kB SEAP reporter activity: 0.662
RAW-Dual [3]; [5]
  NF-kB SEAP reporter activity: 1.04
RAW-Dual [3]; [6]
  NF-kB SEAP reporter activity: 0.853

## O=S(=O)(N=Cc1c(O)ccc2ccccc12)c1cccs1
RAW-Dual [2]; [7]
  NF-kB SEAP reporter activity: 0.768
RAW-Dual [2]; [8]
  NF-kB SEAP reporter activity: 1.03

## Cl.c1ccc2c(-c3cnn4cc(-c5ccc(N6CCNCC6)cc5)cnc34)ccnc2c1 (library stock concentration (final ~1000-fold dilution): 10 mM water)
RAW-Dual [3]; agonist: LPS (TLR4) 0.1 ug/mL
  NF-kB SEAP reporter activity: 0.64
RAW-Dual [3]; [4]
  NF-kB SEAP reporter activity: 0.253
RAW-Dual [3]; [5]
  NF-kB SEAP reporter activity: 0.171
RAW-Dual [3]; [6]
  NF-kB SEAP reporter activity: 0.354

## Cl.c1ccc2c(-c3cnn4cc(-c5ccc(N6CCNCC6)cc5)cnc34)ccnc2c1
RAW-Dual [2]; library stock concentration (final ~1000-fold dilution): 10 mM water, cytotoxicity flag (confluency mask): not cytotoxic, agonist: Imiquimod (TLR7) […]
  NF-kB SEAP reporter activity: 0.986
RAW-Dual [2]; library stock concentration (final ~1000-fold dilution): 10 mM water, cytotoxicity flag (confluency mask): not cytotoxic, agonist: MPLA (TLR4) […]
  NF-kB SEAP reporter activity: 0.571

## CC(C)(C)C1NC(=O)OC2CCCC2OC/C=C/C(F)(F)c2nc3ccccc3nc2OC2CC(C(=O)NC3(C(=O)NS(=O)(=O)C4(C)CC4)CC3C(F)F)N(C2)C1=O (stereo not given) (library stock concentration (final ~1000-fold dilution): 10 mM)
RAW-Dual [3]; agonist: LPS (TLR4) 0.1 ug/mL
  NF-kB SEAP reporter activity: 1.29
RAW-Dual [3]; [4]
  NF-kB SEAP reporter activity: 2.62
RAW-Dual [3]; [5]
  NF-kB SEAP reporter activity: 0.986
RAW-Dual [3]; [6]
  NF-kB SEAP reporter activity: 2.09

## C=CC1CC1(NC(=O)C1CC2CN1C(=O)C(C(C)(C)C)NC(=O)OC1CC1CCCCCc1nc3ccc(OC)cc3nc1O2)C(=O)NS(=O)(=O)C1CC1 (stereo not given) (library stock concentration (final ~1000-fold dilution): 10 mM)
RAW-Dual [3]; agonist: LPS (TLR4) 0.1 ug/mL
  NF-kB SEAP reporter activity: 1.3
RAW-Dual [3]; [4]
  NF-kB SEAP reporter activity: 1.46
RAW-Dual [3]; [5]
  NF-kB SEAP reporter activity: 0.913
RAW-Dual [3]; [6]
  NF-kB SEAP reporter activity: 0.835

## C=CC1CC1(NC(=O)C1CC2CN1C(=O)C(C(C)(C)C)NC(=O)OC1CC1CCCCCc1nc3ccc(OC)cc3nc1O2)C(=O)NS(=O)(=O)C1CC1 (stereo not given)
RAW-Dual [2]; [7]
  NF-kB SEAP reporter activity: 1.3
RAW-Dual [2]; [8]
  NF-kB SEAP reporter activity: 1.22

## CC(C)(C)C1NC(=O)OC2CCCC2OC/C=C/C(F)(F)c2nc3ccccc3nc2OC2CC(C(=O)NC3(C(=O)NS(=O)(=O)C4(C)CC4)CC3C(F)F)N(C2)C1=O (stereo not given)
RAW-Dual [2]; [7]
  NF-kB SEAP reporter activity: 2.27
RAW-Dual [2]; [8]
  NF-kB SEAP reporter activity: 2.15
